# PubChem BioAssay (NCATS)
# Inconclusive results are not listed. Where a call stands in place of a potency, no number is given. Activity calls are given as the source filed them. The call rests on the fitted dose curve; in most records, active means well fitted cell-killing curve with a large enough effect; inconclusive means small, poorly fitted or top-dose-only effect, or effect the other way; inactive means no such curve, though single readings can be large or run the other way.
# Assay: Quantitative High-Throughput drug screen in 47 multiple myeloma cell lines against the NCATS MIPE library collection: MOLP8_DSMZ cell viability assay (AID 1918977); further: nearly all actives have a fitted effect of over 45% in size
# Conditions: MOLP8 myeloma viability, CellTiter-Glo ATP luminescence, 48 h; series mostly up to 45.8 µM
# Description: PI: Beverly A. Mock Ph.D.
# Laboratory of Cancer Biology and Genetics,
# Center for Cancer Research, National Cancer Institute,
# National Institute of Health, Bethesda, Maryland
# Drug resistance and disease progression are common in multiple myeloma (MM) patients, underscoring the need for new therapeutic combinations. […] We hypothesized that effective combinations would reduce MYC expression and enhance p16 activity. […] These preclinical data identify potentially useful drug combinations for evaluation in drug-resistant MM and reveal potential mechanisms of combined drug sensitivity.
# Described herein is the primary MIPE qHTS used to cherrypick compounds. Validated compounds were then further tested for potential synergistic activiy.
# [1] Peat TJ, Gaikwad SM, Dubois W, Gyabaah-Kessie N, Zhang S, Gorjifard S, Phyo Z, Andres M, Hughitt VK, Simpson RM, Miller MA, Girvin AT, Taylor A, Williams D, D'Antonio N, Zhang Y, Rajagopalan A, Flietner E, Wilson K, Zhang X, Shinn P, Klumpp-Thomas C, McKnight C, Itkin Z, Chen L, Kazandijian D, Zhang J, Michalowski AM, Simmons JK, Keats J, Thomas CJ, Mock BA. Drug combinations identified by high-throughput screening promote cell cycle transition and upregulate Smad pathways in myeloma. Cancer Lett. 2023 Aug 1;568:216284. doi: 10.1016/j.canlet.2023.216284. Epub 2023 Jun 24. PMID: 37356470; PMCID: PMC10408729.
# SEQUENCE No. (e.g., 1, 2, 3, etc.); […] (e.g., Cells, Incubation, Reagent, etc.); VALUE and DESCRIPTION.
# 1; Cells; 5 uL; white, solid bottom 1536-well Greiner assay plate.
# 2; Compounds; 23 nL; Kalypsis pin tool (Wako USA) equipped with a 1536-well pin head to transfer to the assay plates.
# 3; Incubation; 48 hours; 37C incubation.
# 4; Reagent;5uL; CellTiter Glo (Promega).
# 5; Detector; 425V; Luminescence; Viewlux PerkinElmer.
# NOTES (numbers refer to Sequence numbers above)
# 1. The cell-based screening methods employed in this study were like those previously published. Briefly, the corresponding myeloma cell lines were screened in 1,536-well plates with 500 cells, 5-uL per well for inhibition of cell viability (assessed by measuring ATP levels with CellTiterGlo).
# 2. NCATS MIPE 4.0 library of approved and investigational drugs were added using the Kalypsis pin tool. Wells treated with DMSO only for 100% viability and media only for 0% viability were used as controls.
# 3. The assay plates were covered and incubated for 48 hours in a 37C, 5% CO2 incubator with controlled humidity.
# 4. After 48 hours, CellTilter-GloTM luminescent substrate mix (Promega) reagent was added to the assay plate and plates we incubated for 5 min at room temperature.
# 5. Signal was measured as median relative luminescence units on a ViewLux (PerkinElmer) multiplate reader.
# [1] Heske CM, Davis MI, Baumgart JT, Wilson K, Gormally MV, Chen L, Zhang X, Ceribelli M, Duveau DY, Guha R, Ferrer M, Arnaldez FI, Ji J, Tran HL, Zhang Y, Mendoza A, Helman LJ, Thomas CJ. Matrix Screen Identifies Synergistic Combination of PARP Inhibitors and Nicotinamide Phosphoribosyltransferase (NAMPT) Inhibitors in Ewing Sarcoma. Clin Cancer Res. 2017 Dec 1;23(23):7301-7311. doi: 10.1158/1078-0432.CCR-17-1121. Epub 2017 Sep 12. PMID: 28899971; PMCID: PMC6636827.
# Potency means the concentration at half of the fitted maximal effect.
row,Compound,Potency
1,CC(C)Cc1ccc(C(C)C(=O)O)cc1 (stereo not given),inactive
2,Cc1cn([C@H]2C[C@H](N=[N+]=[N-])[C@@H](CO)O2)c(=O)[nH]c1=O,inactive
3,CCOC(=O)Nc1ccc(NCc2ccc(F)cc2)nc1N,inactive
4,CCN1CCCC1CNC(=O)c1cc(S(=O)(=O)CC)c(N)cc1OC (stereo not given),inactive
5,COc1ccccc1N1CCN(CC(O)COc2cccc3ccccc23)CC1 (stereo not given),inactive
6,CC(=O)OCC(CCn1cnc2cnc(N)nc21)COC(C)=O,inactive
7,CN(CCOc1ccc(NS(C)(=O)=O)cc1)CCc1ccc(NS(C)(=O)=O)cc1,inactive
8,Cn1cnc2c1c(=O)[nH]c(=O)n2C,16.6 µM (active)
9,CC(C(=O)O)c1cccc(C(=O)c2ccccc2)c1 (stereo not given),inactive
10,CC1(C)O[C@H]2CC(=O)OC[C@]23[C@H]2CC[C@@]4(C)[C@H](c5ccoc5)OC(=O)[C@H]5O[C@]54[C@]2(C)C(=O)C[C@@H]13,inactive
11,Cc1cc(C(C)(C)C)c(O)c(C)c1CC1=NCCN1,inactive
12,CN1CCC(=C2c3ccccc3CC(=O)c3sccc32)CC1,inactive
13,CC[C@@]1(O)C(=O)OCc2c1cc1n(c2=O)Cc2cc3c(CN(C)C)c(O)ccc3nc2-1,1.32 µM (active)
14,CN1CCN(C2=Nc3cc(Cl)ccc3Nc3ccccc32)CC1,inactive
15,CN1C(C(=O)Nc2ccccn2)=C(O)c2ccccc2S1(=O)=O,inactive
16,Cc1cnc(C(=O)NCCc2ccc(S(=O)(=O)NC(=O)NC3CCCCC3)cc2)cn1,inactive
17,Clc1ccc2nsnc2c1NC1=NCCN1,inactive
18,CC#C[C@]1(O)CC[C@H]2[C@@H]3CCC4=CC(=O)CCC4=C3[C@@H](c3ccc(N(C)C)cc3)C[C@@]21C,2.35 µM (active)
19,COc1ccc2[nH]cc(CCNC(C)=O)c2c1,inactive
20,O=C(Nc1ccc([N+](=O)[O-])cc1Cl)c1cc(Cl)ccc1O,1.66 µM (active)

row,Compound,Potency
1,O=C(C1CCCCC1)N1CC(=O)N2CCc3ccccc3C2C1 (stereo not given),inactive
2,CN1C2CCC1CC(OC(=O)C(CO)c1ccccc1)C2 (stereo not given),inactive
3,Cc1cn([C@H]2C=C[C@@H](CO)O2)c(=O)[nH]c1=O,inactive
4,C[C@](N)(Cc1ccc(O)c(O)c1)C(=O)O,13.2 µM (active)
5,NS(=O)(=O)c1cc2c(cc1Cl)NCNS2(=O)=O,inactive
6,C[C@@H]1CC(=O)NN=C1c1ccc(NN=C(C#N)C#N)cc1,26.4 µM (active)
7,CCOC(=O)C(C)(C)Oc1ccc(Cl)cc1,inactive
8,NC(CO)C(=O)NNCc1ccc(O)c(O)c1O (stereo not given),10.5 µM (active)
9,COc1ccc2c(c1)c(CC(=O)O)c(C)n2C(=O)c1ccc(Cl)cc1,inactive
10,Cn1c(=O)c2[nH]cnc2n(C)c1=O,inactive
11,O=C1c2c(O)ccc(O)c2C(=O)c2c(NCCNCCO)ccc(NCCNCCO)c21,1.32 µM (active)
12,COc1cc2nc(N3CCN(C(=O)C4COc5ccccc5O4)CC3)nc(N)c2cc1OC (stereo not given),inactive
13,O=C(CCCN1CCC(O)(c2ccc(Cl)cc2)CC1)c1ccc(F)cc1,inactive
14,NCCCCCC(=O)O,inactive
15,O=c1c(O)c(-c2ccc(O)c(O)c2)oc2cc(O)cc(O)c12,inactive
16,CS(=O)(=O)CCNCc1ccc(-c2ccc3ncnc(Nc4ccc(OCc5cccc(F)c5)c(Cl)c4)c3c2)o1,26.4 µM (active)
17,COc1ccc(C2CNC(=O)C2)cc1OC1CCCC1 (stereo not given),inactive
18,CC1COc2c(N3CCN(C)CC3)c(F)cc3c(=O)c(C(=O)O)cn1c23 (stereo not given),inactive
19,Cc1cc(C(C)(C)C)cc(C)c1CC1=NCCN1,inactive
20,CN(Cc1cnc2nc(N)nc(N)c2n1)c1ccc(C(=O)N[C@@H](CCC(=O)O)C(=O)O)cc1,6.62 µM (active)
